{
  "source": "PubChem BioAssay (EPA / NIEHS)",
  "note": "The source made the active and inactive calls. How the source made its calls: active means hit-call score of the fitted dose curve at least 0.9, where 1 is the maximum; inactive means score below 0.9.",
  "data": [
    {"experiment": "ATG_E_Box_CIS: Attagene CIS-FACTORIAL HepG2 Assay for human Enhancer Box (E-box) (AID 2282936)", "conditions": "HepG2 E-box cis-reporter transcription, actives raise or lower the signal", "procedure": "ATG_CIS is a cell-based, multiplexed-readout assay that uses HepG2, a human liver cell line, with measurements taken at 24 hours after chemical dosing in a 24-well plate.ATG_E_Box_CIS is one of 52 assay component(s) measured or calculated from the ATG_CIS assay. It is designed to make measurements of mRNA induction, a form of inducible reporter, as detected with fluorescence intensity signals by Reverse transcription polymerase chain reaction (RT-PCR) and Capillary electrophoresis technology.Data from the assay component ATG_E_Box_CIS was analyzed into 1 assay endpoint. This assay endpoint, ATG_E_Box_CIS, was analyzed with bidirectional fitting relative to DMSO as the negative control and baseline of activity. Using a type of inducible reporter, measures of mRNA for gain or loss-of-signal activity can be used to understand the reporter gene at the transcription factor-level as they relate to the gene USF1. Furthermore, this assay endpoint can be referred to as a primary readout, because this assay has produced multiple assay endpoints where this one serves a reporter gene function. To generalize the intended target to other relatable targets, this assay endpoint is annotated to the dna binding intended target family, where the subfamily is basic helix-loop-helix protein.\nHuman liver HepG2 cells are transiently transfected with multiple reporter transcription units (MRTUs) in 6-well plates using FuGene 6 reagent (Roche; 3 ml FuGene/1 mg DNA). The MRTU constructs are regulated by a cis-regulating element (promoter). […] A major difference between the CIS and TRANS system is that in CIS activities of endogenous TFs are measured, whereas the TRANS assay evaluates changes in activities of exogenous, chimeric NR-Gal4 proteins. […] At the end of 24 hour incubation, total RNA was isolated using TriZol reagent (Invitrogen). The isolated RNA is then reverse-transcribed using oligo(dT) primer and Mo-MLV reverse transcriptase (Invitrogen) with DNAse I (Ambion) treatment for 30 min. The one-tenth of the produced cDNA was amplified by PCR using Taq DNA polymerase (Invitrogen) and two reporter sequence-specific primers. The PCR products were fluorescently labeled by primer extension with 6-arboxyfluorescein (6-FAM) 5'-labeled reporter sequence-specific primer (2 min at 95 C, 20 s at 68 C and 10 min at 72 C) and these products were digested with 5U of HpaI (New England Biolabs) for 2h at 37 C. The fragments were purified using Qiaquick PCR columns (Qiagen), analyzed on an ABI 3130xL genetic analyzer (Applied Biosystems) with peak positions identified by using a set of X-rhodamine (ROX)-labeled MapMarker1000 molecular weight standards (BioVentures). The raw capillary electrophoresis data was processed using Attagraph software (Attagene).", "values": [
      {"smiles": "CCC[N+](CCC)(CCC)CCC", "outcome": "inactive"},
      {"smiles": "CNC(=O)O/N=C/C(C)(C)S(C)(=O)=O", "outcome": "inactive"},
      {"smiles": "CC(C)O.CC(C)O.OCCN(CCO)CCO.OCCN(CCO)CCO.[Ti]", "outcome": "inactive"},
      {"smiles": "O=C(Cl)OCCOCCOC(=O)Cl", "outcome": "inactive"},
      {"smiles": "BrCC(Br)c1ccccc1", "note": "(stereo not given)", "outcome": "inactive"},
      {"smiles": "Cc1cc(Cl)ccc1OC(C)C(=O)O", "note": "(stereo not given)", "outcome": "inactive"},
      {"smiles": "CC(=O)CN(CC(C)=O)N=O", "outcome": "inactive"},
      {"smiles": "CCN(CCO)CCO", "outcome": "inactive"},
      {"smiles": "C[C@@H]1O[C@@H](O[C@H]2C[C@@H](O)[C@]3(CO)[C@H]4[C@H](O)C[C@]5(C)[C@@H](C6=CC(=O)OC6)CC[C@]5(O)[C@@H]4CC[C@]3(O)C2)[C@H](O)[C@H](O)[C@H]1O", "outcome": "inactive"},
      {"smiles": "c1cc[c]([Sb]([c]2ccccc2)[c]2ccccc2)cc1", "outcome": "inactive"},
      {"smiles": "OC[P+](CO)(CO)CO", "outcome": "inactive"},
      {"smiles": "COCCl", "outcome": "inactive"},
      {"smiles": "O=c1nc(O)n(Cl)c(=O)n1Cl", "outcome": "inactive"},
      {"smiles": "CCCCCCCCCCCCc1cccc(S(=O)(=O)O)c1", "outcome": "inactive"},
      {"smiles": "N#Cc1ccncc1", "outcome": "inactive"},
      {"smiles": "O=C(NC(=O)c1c(F)cccc1F)Nc1cc(Cl)c(Oc2ncc(C(F)(F)F)cc2Cl)c(Cl)c1", "outcome": "inactive"},
      {"smiles": "CCOC(=O)C(SP(=S)(OC)OC)c1ccccc1", "note": "(stereo not given)", "outcome": "inactive"},
      {"smiles": "CC(C)(C)c1cc([N+](=O)[O-])cc(C(C)(C)C)c1O", "outcome": "inactive"},
      {"smiles": "C[C@]12CC[C@@H](O)C[C@@H]1CC[C@@H]1[C@@H]2CC[C@]2(C)C(=O)CC[C@@H]12", "outcome": "inactive"},
      {"smiles": "CCOC(=O)c1ccccc1S(=O)(=O)NC(=O)Nc1nc(Cl)cc(OC)n1", "outcome": "inactive"},
      {"smiles": "Brc1c(Br)c(Br)c(Oc2c(Br)c(Br)c(Br)c(Br)c2Br)c(Br)c1Br", "outcome": "inactive"},
      {"smiles": "NC(=O)CCl", "outcome": "inactive"},
      {"smiles": "C[CH2][Hg][S]c1ccccc1C(=O)O", "AC50": "6.19 µM (active)"},
      {"smiles": "O=C(NC(=O)c1c(F)cccc1F)Nc1ccc(Cl)cc1", "outcome": "inactive"},
      {"smiles": "CN(C)C(=S)S", "outcome": "inactive"},
      {"smiles": "Cl[C@H]1OCCO[C@@H]1Cl", "outcome": "inactive"},
      {"smiles": "O=NN1CCOCC1", "outcome": "inactive"},
      {"smiles": "O=[N+]([O-])c1c2ccccc2cc2ccccc12", "outcome": "inactive"},
      {"smiles": "Cc1cc(Cl)ccc1O", "outcome": "inactive"},
      {"smiles": "CC(=Cc1ccccc1)[N+](=O)[O-]", "AC50": "17 µM (active)"},
      {"smiles": "Cc1ccccc1OP(=O)(Oc1ccccc1C)Oc1ccccc1C", "outcome": "inactive"},
      {"smiles": "C=CCOC(F)(C(F)(F)F)C(F)(F)F", "outcome": "inactive"},
      {"smiles": "CCC(C)(C#N)N=NC(C)(C#N)CC", "note": "(stereo not given)", "outcome": "inactive"},
      {"smiles": "CCCCS(=O)(=O)Cl", "outcome": "inactive"},
      {"smiles": "O=C1C[C@@H]2OCC=C3CN4CC[C@]56c7ccccc7N1[C@H]5[C@H]2[C@H]3C[C@H]46", "outcome": "inactive"},
      {"smiles": "CCCSP(=S)(OCC)Oc1ccc(SC)cc1", "note": "(stereo not given)", "outcome": "inactive"},
      {"smiles": "Cc1cc(C(F)(C(F)(F)F)C(F)(F)F)ccc1NC(=O)c1cccc(I)c1C(=O)NC(C)(C)CS(C)(=O)=O", "outcome": "inactive"},
      {"smiles": "CC1CC(=O)O1", "note": "(stereo not given)", "outcome": "inactive"},
      {"smiles": "CCOP(=O)(OCC)OC(=CCl)c1ccc(Cl)cc1Cl", "outcome": "inactive"},
      {"smiles": "Brc1ccc(Br)cc1", "outcome": "inactive"}
    ]}
  ]
}
